Results filed as inconclusive are left out. A call without a number means that no potency is given here. A number with no mark means an inactive call. Active and inactive are the calls of the source. The call rests on the fitted dose curve; in most records, active means well fitted inhibition curve with a large enough effect; inconclusive means small, poorly fitted or top-dose-only effect; inactive means flat fitted curve, though single readings scatter.

The nature of this test: Primary qHTS for inhibitors of nuclear receptor binding SET domain protein 2 (NSD2) in an isogenic RCH-ACV NSD2 p.E1099K mutant (9B) (AID 1645876). Further: nearly all actives have a fitted effect of over 70% in size. Particulars: RCH-ACV (leukaemia line) NSD2 E1099K (9B) viability, CellTiter-Glo, 72 h; series mostly up to 44.9 µM. (In qHTS, concentration-response curves come from the screen itself.)
Take `CC1(C)CC[C@]2(C(=O)O[C@@H]3O[C@H](CO)[C@@H](O)[C@H](O)[C@H]3O)CC[C@]3(C)C(=CCC4[C@@]5(C)CC[C@H](O[C@@H]6O[C@H](C(=O)O)[C@@H](O[C@@H]7O[C@H](CO)[C@@H](O)[C@H](O)[C@H]7O)[C@H](O)[C@H]6O)C(C)(C)C5CC[C@]43C)C2C1` (stereo partly drawn): the outcome is “inactive [at 9.23 µM]”.

`O=C(/C=C/c1ccc(O)c(O)c1)O[C@H]1[C@H](OC2CCCCC2O)O[C@H](CO)[C@@H](O)[C@@H]1O` (stereo partly drawn): the Potency entry was “inactive”.

Regarding `CC1=C(C)C(=O)OC(C(C)C2C(O)CC3C4C5OC5C5(O)CC(OC6OC(CO)C(OC7OC(C)C(O)C(O)C7O)C(O)C6O)CC(O)C5(C)C4CCC32C)C1` (stereo not drawn), the Potency entry was “inactive”.

For `C=C1CC[C@@H]2[C@](C)(CO)[C@H](O[C@@H]3O[C@H](CO)[C@@H](O)[C@H](O)[C@H]3O)CC[C@@]2(C)[C@@H]1C/C=C1/C(=O)OC[C@H]1O`, the Potency entry is “inactive”.

Turning to `C=C1CCC2C(C)(C)CC(O)CC2(C)C1CCC(C)CC(=O)O` (stereo not drawn), the Potency entry was “inactive”.

Regarding `C/C(=C\C(=O)C[C@@]12C(=O)O[C@]3(C)CC[C@H]1C[C@H]23)C(N)=O`, the Potency entry was “inactive”.

With `O=C(O)c1cccc(C(=O)CCC2OC(n3cnc4c(=O)[nH]cnc43)C(O)C2O)c1` (stereo not drawn), the Potency entry is “inactive”.

As for `CC(C)=CCC[C@@](C)(O)[C@H]1CC[C@]2(C)[C@@H]1[C@H](O)CC1[C@@]3(C)CC[C@H](O[C@@H]4O[C@H](CO)[C@@H](O)[C@H](O)[C@H]4O[C@@H]4O[C@H](CO)[C@@H](O)[C@H](O)[C@H]4O)C(C)(C)[C@@H]3CC[C@]12C` (stereo partly drawn), the Potency result is “inactive”.

As to `CCN=C1N[C@@H]2[C@@H](O)[C@H](O)[C@@H](CO)O[C@@H]2S1`, the Potency result is “inactive”.

With `C[C@H]1CC[C@@]2(OC1)O[C@H]1CC3C4CC[C@H]5C[C@@H](O)CC[C@]5(C)C4CC(=O)[C@]3(C)[C@H]1[C@@H]2C` (stereo partly drawn), the Potency result was “inactive”.

`COC(=O)C1=CO[C@@H](O[C@@H]2O[C@H](CO)[C@@H](O)[C@H](O)[C@H]2O)/C(=C\CO)[C@@H]1CC(=O)OCCc1ccc(O)cc1`: the Potency result is “inactive”.

`C=C(COC(=O)CC(C)C)C1Cc2cc(C(C)=O)ccc2O1` (stereo not drawn): the Potency result is “inactive”.

In the case of `C/C=C/C=C/C=C/C(=O)OC1C=C2C(O)OC(=O)[C@]2(O)[C@@]2(C)CCCC(C)(C)[C@H]12` (stereo partly drawn), the Potency entry was “inactive”.

With `COc1cc(C(=O)OC[C@H]2O[C@@H](OC(C)(C)C(=O)O)[C@H](O)[C@@H](O)[C@@H]2O)cc(OC)c1O`, the Potency result is “inactive”.

Regarding `COc1ccc2c(c1)N1C(=O)C[C@@]34C=CC[N@+]5([O-])CC[C@H]2[C@H](CC3)[C@@]145`, the Potency entry was “inactive”.

Take `C=C1C(O)CC2C(C(=O)O)=COC(OC3OC(CO)C(O)C(O)C3OC(=O)/C=C\c3ccc(O)cc3)C12` (stereo not drawn): the Potency entry is “inactive”.

For `CC1CCC2(NC1)OC1C(O)C3C4CCC5CC(O[C@@H]6O[C@H](CO)[C@@H](O)[C@H](O)[C@H]6O[C@@H]6O[C@@H](C)[C@H](O)[C@@H](O)[C@H]6O)CCC5(C)C4CCC3(C)C1C2C` (stereo partly drawn), the Potency entry is “inactive”.

As to `O=C(OCC1=C[C@@H](O)[C@@H]2C=CO[C@@H](O[C@@H]3O[C@H](CO)[C@@H](O)[C@H](O)[C@H]3O)[C@H]12)c1ccc(O)cc1`, the Potency entry is “inactive”.

In the case of `CCC12CCCN3CCc4c(n(c5ccccc45)C(O)C1)C32` (stereo not drawn), the Potency result is “inactive”.

For `CC(=O)c1ccc(O[C@@H]2OC[C@@H](O)[C@H](O)[C@H]2O[C@]2(CO)O[C@H](CO)[C@@H](O)[C@@H]2O)c(O)c1`, the Potency entry was “inactive”.

For `CC12CC(O)C(O)C=C1c1cc(O)cc(O)c1C(=O)O2` (stereo not drawn), the Potency result was “inactive”.

Turning to `COC(=O)C1(O)C(OC(C)=O)CCC2C3(CC(c4ccoc4)OC3=O)C(C)=CCC21C(=O)OC` (stereo not drawn), the Potency entry was “inactive”.

As for `CC1(C)C=Cc2c(ccc3c2N=C2C(C)(C)[C@@H]4C[C@]56CCCN5C(=O)[C@@]4(C[C@]23O)NC6=O)O1`, the Potency entry is “inactive”.

`C=C1[C@@H]2CC[C@@]3(C)[C@H](c4ccoc4)OC(=O)C[C@]13O[C@H]1CC(=O)C(C)(C)[C@H](C(O)C(=O)OC)[C@]12C` (stereo partly drawn): the Potency entry is “inactive”.

`COc1cc2c(c(OC)c1O)C(c1ccc(O)cc1)C1C(=O)OC3C(COC(=O)C1=C2)OC(CO)(OC1OC(COC(=O)/C=C/c2ccc(OC4OC(C)C(O)C(O)C4O)cc2)C(O)C(O)C1O)C3O` (stereo not drawn): the activity change, negative = viability loss was -11.1% [at 9.23 µM].

Consider `OC[C@@]1(O)CO[C@@H](OC[C@H]2O[C@@H](Oc3ccccc3)[C@H](O)[C@@H](O)[C@@H]2O)[C@@H]1O`, for which the Potency entry is “inactive”.

On to `CC1C2=CC(=O)OC2(O)CC2C1C(OC(=O)c1ccccc1)C(OC(=O)c1ccccc1)C1(O)C2(C)CCC(O)C1(C)C(=O)O` (stereo not drawn), for which the Potency entry was “inactive”.

Take `Nc1ccc(-n2nc(C(F)(F)F)cc2C(F)(F)F)cc1`: the Potency entry was “inactive”.

On to `CC1=CC(=O)CC(C)(C)C1CO[C@@H]1O[C@H](CO)[C@@H](O)[C@H](O)[C@H]1O` (stereo partly drawn), for which the Potency entry was “inactive”.

Turning to `O=C(Cc1ccc(Cl)cc1)Nc1cnccc1C(=O)O`, the Potency entry was “inactive”.

Regarding `O=C(OCC1OC(Oc2ccc(O)cc2COC(=O)C2(O)C(O)CCC(=O)C2OC(=O)C2C=CCC2)C(OC(=O)C2C=CCC2)C(O)C1O)C1C=CCC1` (stereo not drawn), the Potency result is “inactive”.

`C/C=C(/C)C(=O)OC1C2OC2C2(CO2)C2C3OC(=O)C(C)C3CCC12C` (stereo not drawn): the Potency result is “inactive”.

Turning to `COc1cc(/C=C/C(=O)O[C@@H]2C[C@@](O)(C(=O)O)C[C@@H](O)[C@@H]2O)ccc1O`, the Potency result was “inactive”.

Regarding `C=C1[C@H](OC(C)=O)[C@H]2[C@@H](OC(=O)c3ccccc3)[C@@H](C)C[C@]2(O)[C@@H](OC(C)=O)[C@H](C)/C=C/C(C)(C)C(=O)[C@H](OC(C)=O)[C@H]1OC(C)=O`, the Potency entry is “inactive”.

In the case of `CC(O)C1CCC2C3CCC4CC(OC5OC(C(=O)O)C(O)C(O)C5O)CCC4(C)C3CCC12C` (stereo not drawn), the Potency result was “inactive”.

`C[C@H]1[C@H](C)CC[C@]2(C(=O)OC3OC(CO)C(O)C(O)C3O)CC[C@]3(C(=O)O)C(=CCC4[C@@]5(C)CC[C@H](O[C@@H]6O[C@@H](C)[C@H](OC7OC(CO)C(O)C(O)C7O)[C@@H](O)[C@H]6O)C(C)(C)C5CC[C@]43C)[C@H]12` (stereo partly drawn): the activity change, negative = viability loss was -7.55% [at 9.23 µM].

For `CC(NC(=O)CC(=O)O)C(=O)Nc1ccccc1C(N)=O` (stereo not drawn), the Potency result was “inactive”.

Regarding `CC1=C2C3OC(=O)C(C)C3(O)CCC2(C)CCC1` (stereo not drawn), the Potency entry was “inactive”.

The values above are taken from PubChem BioAssay (NCATS).
